Source: PubChem BioAssay
Results with a measured potency or affinity are listed apart. Calls of active or inactive are those of the source. Unless noted, no rule for the calls is given here.

target: Calcium-dependent protein kinase 1 (Plasmodium falciparum (isolate 3D7)) (UniProt P62344); test: PfCDPK1 kinase inhibitors, biochemical, TCAMS library (AID 1159585; cut-off not given, nearly all actives have IC50 up to about 0.98 µM;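 also: inhibitors leave more ATP so luminescence rises with inhibition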); details: recombinant PfCDPK1, Kinase-Glo ATP depletion luminescence
Sequence (P62344 whole entry, looked up): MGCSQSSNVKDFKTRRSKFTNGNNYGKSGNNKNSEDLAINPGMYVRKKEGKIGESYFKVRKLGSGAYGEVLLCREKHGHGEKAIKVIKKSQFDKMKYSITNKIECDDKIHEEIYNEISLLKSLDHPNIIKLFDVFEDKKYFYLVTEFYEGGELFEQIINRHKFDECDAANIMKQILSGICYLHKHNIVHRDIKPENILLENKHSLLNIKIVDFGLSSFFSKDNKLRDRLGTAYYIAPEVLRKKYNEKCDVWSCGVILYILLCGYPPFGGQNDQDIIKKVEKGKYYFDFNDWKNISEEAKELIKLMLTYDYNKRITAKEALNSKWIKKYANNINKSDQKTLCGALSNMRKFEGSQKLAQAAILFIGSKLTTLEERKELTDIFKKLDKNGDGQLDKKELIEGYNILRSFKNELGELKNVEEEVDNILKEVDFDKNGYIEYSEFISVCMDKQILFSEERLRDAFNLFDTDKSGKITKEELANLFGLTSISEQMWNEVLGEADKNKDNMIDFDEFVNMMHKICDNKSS

Compound	outcome
O=C(/C=C/c1cccc2ccccc12)NC1CCC(CN2CCC(c3c[nH]c4ccccc34)CC2)CC1 (stereo not given)	inactive
CN(c1cc(NC(=O)c2cccs2)ccn1)C1CCN(Cc2ccccc2)CC1	inactive
Oc1ccccc1CNCC(O)c1cc(C(F)(F)F)cc(C(F)(F)F)c1 (stereo not given)	inactive
Cn1cc(CN2CCC(CCOC(c3ccccc3)c3ccccc3)CC2)cn1	inactive
COc1ccc(-c2ccccc2)cc1NC(=S)NC1CCC(CN2CCC(c3c[nH]c4ccccc34)CC2)CC1 (stereo not given)	inactive
C=CCOc1ccccc1CNCC(O)c1cccc(C(F)(F)F)c1 (stereo not given)	inactive
O=C(Nc1ccc(Oc2ccccc2)cc1)NC1CCC(CN2CCC(c3c[nH]c4ccccc34)CC2)CC1 (stereo not given)	inactive
CC[C@H]1CN2CC[C@@H]1C[C@H]2[C@H](O)c1cc(N2CCC(CO)CC2)nc2ccc(OC)cc12	inactive
O=[N+]([O-])c1ccc(Oc2c(Cl)cc(S(=O)(=O)N3CCC(CN4CCC(c5c[nH]c6ccccc56)CC4)CC3)cc2Cl)c(Cl)c1	inactive
OC(CNC1CCCCCCC1)c1ccc(Cl)c(Cl)c1 (stereo not given)	inactive
Cc1[nH]c2ccccc2c1C1=CCN(CCCCCC23CCCc4cccc(c42)NC3=O)CC1 (stereo not given)	inactive
CC[C@H]1CN2CC[C@H]1C[C@H]2C(O)c1cc(OC)nc2ccccc12 (stereo not given in full)	inactive
CCCc1c(C(=O)NC2CCC(CN3CCC(c4c[nH]c5ccccc45)CC3)CC2)cnn1-c1c(Cl)cc(Cl)cc1Cl (stereo not given)	inactive
C/C=C1/CN2CC[C@H]1C[C@H]2[C@H](O)c1ccnc2ccc(OC)cc12	inactive
O=C(/C=C/c1ccc(Cl)c(Cl)c1)NCCCCCN1C2CCC1CC(c1c[nH]c3ccccc13)C2 (stereo not given)	inactive
C1=C(c2c[nH]c3ccccc23)CCN(Cc2ccccc2)C1	inactive
CC[C@H]1CN2CC[C@H]1C[C@H]2[C@H](O)c1cc(-c2ccc(F)cc2)nc2ccc(OC)cc12	inactive
Cc1[nH]c2ccccc2c1C1=CCN(CCN2CCCc3c(Br)cccc3C2=O)CC1	inactive
CN1CCC(N(C)c2nccc(N3CCN(Cc4cncn4Cc4ccccc4)CC3)n2)CC1	inactive
CCCCCCCc1cc(O)c2c3c(c(=O)oc2c1)CN(C)CC3	inactive
O=C(/C=C/c1cccs1)NC1CCC(CN2CCC(c3c[nH]c4ccccc34)CC2)CC1 (stereo not given)	inactive
CN(C)CCCn1cc(C(=O)OC2C[C@H]3CC[C@@H](C2)N3C)c2cc(-c3ccccc3)ccc21 (stereo not given in full)	inactive
O=C(c1cc(C(F)(F)F)cc(C(F)(F)F)c1)N1CC[C@H](CCN2CCC3(CC2)C(=O)NCN3c2ccccc2)C[C@H]1Cc1ccc(Cl)c(Cl)c1	inactive
Cc1cc(O)cc2c(C3CCN(CC4CCC(NC(=O)/C=C/c5ccccc5Cl)CC4)CC3)c[nH]c12 (stereo not given)	inactive
CC[C@H]1CN2CC[C@H]1C[C@H]2[C@H](O)c1ccnc2ccc(C#N)cc12	inactive

target: Plasmodium falciparum protein kinase 6 (PK6, PF3D7_1337100) (UniProt Q8IDW1); test: PfPK6 kinase inhibitors, biochemical, TCAMS library (AID 1159586); details: recombinant PfPK6, Kinase-Glo ATP depletion luminescence
Sequence (Q8IDW1 1-305): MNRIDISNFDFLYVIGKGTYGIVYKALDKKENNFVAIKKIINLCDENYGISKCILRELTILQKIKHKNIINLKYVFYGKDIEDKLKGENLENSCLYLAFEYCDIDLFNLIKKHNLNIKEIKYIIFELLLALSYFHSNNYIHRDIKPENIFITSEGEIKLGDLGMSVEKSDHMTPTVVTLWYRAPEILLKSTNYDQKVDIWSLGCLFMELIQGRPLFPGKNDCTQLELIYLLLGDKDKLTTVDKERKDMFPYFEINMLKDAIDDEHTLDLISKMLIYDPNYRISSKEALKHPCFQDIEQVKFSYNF

Compound	outcome
COCCNCc1ccc(-c2ccc(CN(C(=O)Nc3ccccc3)C3CCN(Cc4ccccc4)CC3)cc2)cc1	inactive
Cc1csc(-c2ccc3[nH]cc(C4=CCN(C)CC4)c3c2)n1	inactive
CCCCn1c(C)c(C(=O)OCC)c2cc(OC(C)=O)c(Br)cc21	inactive
Cc1csc(NC2=NCCN2)n1	inactive
O=[N+]([O-])c1ccc(Oc2c(Cl)cc(S(=O)(=O)NC3CCC(CN4CCC(c5c[nH]c6ccccc56)CC4)CC3)cc2Cl)c(Cl)c1 (stereo not given)	inactive
CN1CC=C(c2c[nH]c3ccc(OCc4ccccc4)cc23)CC1	inactive
COc1ccc(CC(C)NCC(O)c2ccc(Cl)c(Cl)c2)cc1 (stereo not given)	inactive
COC(=O)c1ccc(CC(C)NCC(O)c2ccccc2Cl)cc1 (stereo not given)	inactive
Cc1cc(C(=O)NC2CCN(CC3(c4ccc(Cl)cc4)CCC3)CC2)on1	inactive
O=C(/C=C/c1cc(F)cc(C(F)(F)F)c1)N1CCC(CN2CCC(c3c[nH]c4ccccc34)CC2)CC1	inactive
CS(=O)(=O)Nc1ccc2[nH]cc(C3CCN(CC4CCC(NC(=O)/C=C/c5ccc(Cl)c(Cl)c5)CC4)CC3)c2c1 (stereo not given)	inactive
c1ccc2c(NCCCCCCCCCNc3c4ccccc4nc4ccccc34)c3ccccc3nc2c1	inactive
CC(Cc1ccc(Oc2ccccc2)cc1)NCC(O)c1cccc(C(F)(F)F)c1 (stereo not given)	inactive
COC(=O)/C=C/c1ccc(C[C@@H](C)NC[C@H](O)c2cccc(C(F)(F)F)c2)cc1	inactive
CC[C@H]1CN2CC[C@H]1C[C@H]2[C@H](O)c1cc(-c2ccccc2C)nc2ccc(OC)cc12	inactive
O=C(/C=C/c1cccc2ccccc12)NC1CCC(CN2CCC(c3c[nH]c4ccccc34)CC2)CC1 (stereo not given)	inactive
CN(c1cc(NC(=O)c2cccs2)ccn1)C1CCN(Cc2ccccc2)CC1	inactive
Oc1ccccc1CNCC(O)c1cc(C(F)(F)F)cc(C(F)(F)F)c1 (stereo not given)	inactive
Cn1cc(CN2CCC(CCOC(c3ccccc3)c3ccccc3)CC2)cn1	inactive
COc1ccc(-c2ccccc2)cc1NC(=S)NC1CCC(CN2CCC(c3c[nH]c4ccccc34)CC2)CC1 (stereo not given)	inactive

Compound	outcome
C=CCOc1ccccc1CNCC(O)c1cccc(C(F)(F)F)c1 (stereo not given)	inactive
O=C(Nc1ccc(Oc2ccccc2)cc1)NC1CCC(CN2CCC(c3c[nH]c4ccccc34)CC2)CC1 (stereo not given)	inactive
CC[C@H]1CN2CC[C@@H]1C[C@H]2[C@H](O)c1cc(N2CCC(CO)CC2)nc2ccc(OC)cc12	inactive
O=[N+]([O-])c1ccc(Oc2c(Cl)cc(S(=O)(=O)N3CCC(CN4CCC(c5c[nH]c6ccccc56)CC4)CC3)cc2Cl)c(Cl)c1	inactive
OC(CNC1CCCCCCC1)c1ccc(Cl)c(Cl)c1 (stereo not given)	inactive
Cc1[nH]c2ccccc2c1C1=CCN(CCCCCC23CCCc4cccc(c42)NC3=O)CC1 (stereo not given)	inactive
CC[C@H]1CN2CC[C@H]1C[C@H]2C(O)c1cc(OC)nc2ccccc12 (stereo not given in full)	inactive
CCCc1c(C(=O)NC2CCC(CN3CCC(c4c[nH]c5ccccc45)CC3)CC2)cnn1-c1c(Cl)cc(Cl)cc1Cl (stereo not given)	inactive
C/C=C1/CN2CC[C@H]1C[C@H]2[C@H](O)c1ccnc2ccc(OC)cc12	inactive
O=C(/C=C/c1ccc(Cl)c(Cl)c1)NCCCCCN1C2CCC1CC(c1c[nH]c3ccccc13)C2 (stereo not given)	inactive
C1=C(c2c[nH]c3ccccc23)CCN(Cc2ccccc2)C1	inactive
CC[C@H]1CN2CC[C@H]1C[C@H]2[C@H](O)c1cc(-c2ccc(F)cc2)nc2ccc(OC)cc12	inactive
Cc1[nH]c2ccccc2c1C1=CCN(CCN2CCCc3c(Br)cccc3C2=O)CC1	inactive
CN1CCC(N(C)c2nccc(N3CCN(Cc4cncn4Cc4ccccc4)CC3)n2)CC1	inactive
CCCCCCCc1cc(O)c2c3c(c(=O)oc2c1)CN(C)CC3	inactive
O=C(/C=C/c1cccs1)NC1CCC(CN2CCC(c3c[nH]c4ccccc34)CC2)CC1 (stereo not given)	inactive
CN(C)CCCn1cc(C(=O)OC2C[C@H]3CC[C@@H](C2)N3C)c2cc(-c3ccccc3)ccc21 (stereo not given in full)	inactive
O=C(c1cc(C(F)(F)F)cc(C(F)(F)F)c1)N1CC[C@H](CCN2CCC3(CC2)C(=O)NCN3c2ccccc2)C[C@H]1Cc1ccc(Cl)c(Cl)c1	inactive
Cc1cc(O)cc2c(C3CCN(CC4CCC(NC(=O)/C=C/c5ccccc5Cl)CC4)CC3)c[nH]c12 (stereo not given)	inactive
CC[C@H]1CN2CC[C@H]1C[C@H]2[C@H](O)c1ccnc2ccc(C#N)cc12	inactive
